Bioassay records as filed in PubChem BioAssay.
This is a sample that favours compounds with a hit; in the whole collection about 10% have one here.
PLK1 PBD block – PLK1 (human) polo-box domain binding inhibition; Potency, µM, for the others: max response, negative = inhibition, hits mostly inhibitors; AID 720504; Plk1 PBD binding of FITC phosphopeptide, fluorescence polarization; actives 2.8% (n = 360,000); also: potency is read from the fitted curve at half-maximal effect; series mostly up to about 57 µM; nearly all actives have a fitted effect of over 65% in size
Target sequence (P53350 whole entry, looked up, the tested form may be a part): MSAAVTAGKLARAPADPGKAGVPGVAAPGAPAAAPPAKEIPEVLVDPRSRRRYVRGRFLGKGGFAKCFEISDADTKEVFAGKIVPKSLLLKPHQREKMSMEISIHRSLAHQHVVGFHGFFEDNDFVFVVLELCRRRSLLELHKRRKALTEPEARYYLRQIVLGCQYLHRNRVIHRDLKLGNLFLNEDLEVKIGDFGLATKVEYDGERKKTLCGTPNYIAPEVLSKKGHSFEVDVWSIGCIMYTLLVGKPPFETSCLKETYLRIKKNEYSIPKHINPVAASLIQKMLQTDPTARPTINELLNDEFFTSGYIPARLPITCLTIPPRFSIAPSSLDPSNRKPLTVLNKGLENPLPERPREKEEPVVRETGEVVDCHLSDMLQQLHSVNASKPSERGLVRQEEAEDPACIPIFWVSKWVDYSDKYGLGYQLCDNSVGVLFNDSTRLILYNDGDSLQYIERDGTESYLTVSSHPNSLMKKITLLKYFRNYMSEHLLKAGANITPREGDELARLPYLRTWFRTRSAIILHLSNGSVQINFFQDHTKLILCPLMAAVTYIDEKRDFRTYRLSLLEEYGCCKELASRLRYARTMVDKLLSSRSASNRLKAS
MmCpn inh – M. maripaludis TRiC chaperonin inhibition | Potency, µM (highest dose often 76.9 µM), for the others: top-dose activity, negative = inhibition, usual class: inhibitors | purified Mm-Cpn ATPase, ADP Transcreener TR-FRET | AID 504842 | actives 0.031% (n = 330,000); also: potency is read from the fitted curve at half-maximal effect; nearly all actives have a fitted effect of over 80% in size
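Compound-treated chaperonin, 25 nM final, turns over 10 uM ATP at 37°C for 30 min following a 10 min preincubation; ADP generated competes with ADP-d2 for Eu-cryptate antibody, lowering FRET.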
VDR inhibitor – blocks the human vitamin D receptor; P11473; VDR-SRC2-3 peptide fluorescence polarization, 2 h; Potency, µM, for the others: max response, negative = inhibition, usual class: inhibitors; actives 0.93% (n = 400,000); also: potency is read from the fitted curve at half-maximal effect
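Signal is fluorescence polarization, reporting how far test compounds block the interaction of VDR with the SRC2-3 coregulator peptide after a 2 h room-temperature incubation.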
G9a block – inhibitors of human histone lysine methyltransferase G9a. Q96KQ7. G9a H3K9 monomethylation, AlphaScreen, 2 h. Potency, µM (top dose mostly 102 µM), for the others: at the top dose activity, negative = inhibition, usual class: inhibitors. actives 8.8% (n = 350,000). AID 504332; also: potency is read from the fitted curve at half-maximal effect; nearly all actives have a fitted effect of over 75% in size
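AlphaScreen detection with an anti-monomethyl H3K9 antibody quantified product after a 2 h room-temperature reaction containing 500 nM biotinylated H3K9 peptide, 20 µM SAM and 20 nM enzyme, which had been preincubated 15 min with compound.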
CCT chaperon mod – modulators of cytosolic chaperonin (CCT/TRiC) activity. activity change, % (no concentration beside the values), hits read low. AID 651819. actives 0.3% (n = 360,000). purified chaperonin ATPase assay, HTRF ADP detection, 30 min; in the data active = activity change below about -30%
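Nucleotide hydrolysis assay: TRiC at 20–40 nM final (set by batch activity) with 10 uM ATP, 30 min at 37 °C, in presence of 76 uM compound. Detection by competitive ADP HTRF, 30 min ambient.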
Sfp PPTase inh – Sfp phosphopantetheinyl transferase inhibition. Biochemical Sfp PPTase activity, qHTS. Potency, µM, for the others: largest response in the series, negative = inhibition, hits mostly inhibitors. actives 3.5% (n = 310,000). AID 1490;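 also: the enzyme is Sfp with the accession as filed and its product quenches rhodamine fluorescence; potency is read from the fitted curve at half-maximal effect; 0% = enzyme reaction without inhibitor and -100% = no enzyme wells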
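Fluorescence-quenching assay with 15 nM Sfp, 5 uM rhodamine-CoA and 12.5 uM BHQ-2-labelled ybbR peptide in pH 7.6 Hepes/MgCl2 buffer. Enzyme was pre-incubated with compound for 15 min at room temperature. Rate was taken from the 30-min fluorescence change (525/598 nm).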
Starred values were filed as active, the others as inactive; ? = inconclusive; . = no result given; [ ] = remark or other dose. Unless noted, calls follow the shape of the dose curve; as a rule, active = well fitted curve in the direction sought with a large enough effect; inconclusive = small, poorly fitted or top-dose-only effect, or another doubt; inactive = no such curve, though single readings can be large; an effect the other way counts as inactive or inconclusive. Unless noted, % is scaled to controls: 0 for no effect and ±100 for the full control effect.

SMILES	PLK1 PBD block	MmCpn inh	VDR inhibitor	G9a block	CCT chaperon mod	Sfp PPTase inh
O=[N+]([O-])c1cc(Cl)ccc1N1CCOCC1	-14%	4%	-1%	?	0	-2%
Cc1ccc(OCC(=O)Nc2nnc(S(=O)(=O)N3CCCCCC3)s2)cc1	-4%	-5%	3%	-37%[59 µM]	-1	-2%
O=c1c(O[C@@H]2O[C@H](CO)[C@@H](O)[C@H](O)[C@H]2O)c(-c2ccc(O)c(O)c2)oc2cc(O)cc(O)c12	.	-10%	.	8.9µM*	.	-10%
CCCCCCCCCCCNC(=O)c1ccoc1C	?	1%	79µM*	-3%[59 µM]	2	13%
N#Cc1ccccc1-c1ccc2ncnc(NCCN3CCOCC3)c2c1	.	.	-19%	-32%[0.501 µM]	.	37%
COc1cc(NC(=O)C2=CC(c3cccs3)=NS(=O)(=O)N2C)cc(OC)c1OC	-5%	1%	2%	45µM*	-2	10%
O=C1Nc2ccccc2SC1c1ccccc1Cl (configuration not stated)	-4%	.	-12%	.	-1	.
COc1ccc(C(=S)N2CCN(c3ccccc3C)CC2)cc1	21µM*	-1%	-24%	8.9µM*	1	?
Cc1cccc(C(=O)NCC(c2ccco2)S(=O)(=O)c2cccs2)c1 (configuration not stated)	.	.	-4%	1%[59 µM]	.	.
COc1ccccc1CNc1ncnc2c1nc1n2CCCC1	.	.	-17%	11%[59 µM]	.	.
CO[C@H](C(=O)[C@@H](O)[C@@H](C)O)C1Cc2cc3cc(O[C@H]4C[C@@H](O[C@H]5C[C@@H](O)[C@H](O)[C@@H](C)O5)[C@@H](O)[C@@H](C)O4)c(C)c(O)c3c(O)c2C(=O)[C@H]1O[C@H]1C[C@@H](O[C@H]2C[C@@H](O[C@H]3C[C@](C)(O)[C@H](O)[C@@H](C)O3)[C@H](O)[C@@H](C)O2)[C@H](O)[C@@H](C)O1 (some centres not stated)	.	.	?	-11%[12.7 µM]	.	6%
O=S(=O)(c1ccccc1)c1nc(-c2cccs2)oc1SCc1ccc(F)cc1	.	.	-6%	?	.	.
COc1ccc(C(=O)c2ccc(Cl)cc2)cc1	0%	-4%	2%	15%	0	-9%
Cc1cc(/C=N/N2CCN(C)CC2)c(C)n1-c1ccc(Cl)cc1	-11%	2%	18%	45µM*	1	-17%
O=c1c(Cl)c(NCCCO)cnn1-c1nc2ccccc2[nH]1	13µM*	-14%	-16%	6%[12.7 µM]	1	12%
CCOc1ccc(-c2nc(Cn3c(=O)cc(-c4ccccc4)c4c(C)nn(C)c43)c(C)o2)cc1OC	.	.	7%	-4%[59 µM]	.	.
CCCn1c(SCC(N)=O)nc2c(c1=O)C1(CCCC1)Cc1ccccc1-2	-3%	-3%	-19%	-33%	-4	6%
CCOc1ccc(NC(=O)c2oc3ccccc3c2NC(=O)c2ccc(OC)cc2OC)cc1	.	.	0%	-26%[59 µM]	.	.
CCc1ccc(NC(=O)c2cc3nc(-c4ccc(C)cc4)cc(C(F)(F)F)n3n2)cc1	.	.	5%	1%[59 µM]	.	.
COc1ccc(C(O)c2nc3ccccc3n2C(C)C)cc1 (configuration not stated)	24µM*	1%	?	?	-2	7%
CCc1cc(C(=O)N(CCCOC)c2c(N)n(Cc3ccccc3)c(=O)[nH]c2=O)sc1C	-6%	0%	-10%	13µM*	-2	.
Cc1c(C(=O)OCC[N+]2(C)CCCCC2)oc2ccccc12	-16%	0%	0%	28µM*	-2	-17%
N=c1n(CCN2CCCCC2)c2ccccc2n1CC(=O)c1cccc([N+](=O)[O-])c1	1%	-2%	-4%	45µM*	2	1%
O=c1c(C=Nc2cccc(C(F)(F)F)c2)c[nH]n1-c1cccc(Cl)n1	-5%	1%	-3%	50µM*	2	0%
Cc1ccc(C)c(NC(=O)CCN2C(=O)c3ccccc3Sc3ncccc32)c1	.	.	2%	-13%[59 µM]	.	.
CN(C)c1ccc(NS(=O)(=O)c2cc(Cl)ccc2Cl)cc1	2%	1%	4%	8.9µM*	0	-3%
Cc1ccc(Cl)cc1NC(=O)CSc1sc2c(O)cc(=O)[nH]c2c1C#N	?	-19%	7%	-7%[59 µM]	1	?
Cc1ccc(C)c(N2CCN(C(=O)c3cc(S(=O)(=O)N4CCCCC4)cn3C)CC2)c1	.	.	6%	-30%[59 µM]	.	.
O=C1NC(=S)SC1=C1CCCC1	?	1%	-10%	18µM*	-2	40µM*
